Screens: PubChem BioAssay, National Center for Advancing Translational Sciences (NCATS)
HCMV antiviral = qHTS Assay for inhibitors of the human cytomegalovirus (HCMV); HFF cells, HCMV-luciferase reporter, 72 h; active compounds read low; 4.5% of 410,000 active; activity change, negative = inhibition, % at 57.5 µM; in the data active = activity change below about -60%; inconclusive = no clear call, values can overlap the other calls; inactive = above about -39%; also: % is scaled to controls: 0 for no effect and ±100 for the full control effect
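Steps: HFFs plated, 16 h 37C; compounds added; HCMV-luciferase added to MOI 1 PFU/cell; 72 h 37C; OneGlo reagent, 5 min room temperature; luminescence read, normalized to controls.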
Lassa entry inh = qHTS for Inhibitors of binding or entry into cells for Lassa Virus | Lassa virus pseudotype entry inhibition, cell reporter | Potency, µM (series often up to 37.9 µM), without a hit: at the top dose activity change, negative = inhibition, actives largely listed as inhibitors | 1.2% of 300,000 active | AID 540256, 2011; calls by dose curve; tested in HEK293 cells; also: potency is read from the fitted curve at half-maximal effect; % is scaled to controls: 0 for no effect and ±100 for the full control effect; nearly all actives have a fitted effect of over 50% in size
SARS PLP yeast = qHTS of Yeast-based Assay for SARS-CoV PLP; S. cerevisiae expressing SARS-CoV PLpro, growth rescue; Potency, µM (doses to about 32.9 µM), inactives show at the top dose activity, positive = growth rescue, hits mostly activators; 0.19% of 330,000 active; AID 485353, 2010; calls by dose curve; also: potency is read from the fitted curve at half-maximal effect; 0% is about no effect; nearly all actives have a fitted effect of over 55% in size
MARV entry inh = qHTS for inhibitors of binding or entry into cells for Marburg Virus; Marburg virus pseudotyped entry inhibition, cell reporter; Potency, µM (titrated, usually from 37.8 µM), without a hit: at the top dose activity change, negative = inhibition, most hits filed as inhibitors; 1.8% of 300,000 active; calls by dose curve; tested in HEK293 cells; also: potency is read from the fitted curve at half-maximal effect; % is scaled to controls: 0 for no effect and ±100 for the full control effect
HCV inh = qHTS Assay for Inhibitors of Hepatitis C Virus (HCV) | 3.4% of 340,000 active | Potency, µM (series often up to 41.8 µM), without a hit: top-dose activity change, negative = inhibition, actives largely listed as inhibitors | AID 651820, 2012 | Huh7.5.1 HCVcc-Cre infection, luciferase reporter, 44 h; active = well fitted inhibition curve with a large enough effect; inconclusive = small, poorly fitted or top-dose-only effect, or another doubt; inactive = no such curve, though single readings can be large or run the other way; also: potency is read from the fitted curve at half-maximal effect; % is scaled to controls: 0 for no effect and ±100 for the full control effect
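Compounds are dispensed onto cells plated 4 h earlier at 1,000 per well, with HCVcc-Cre virus (about 0.5 moi) added next. Following 44 h of culture, luminescent signal is measured for 15 sec after 15 min with substrate at room temperature.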
FMDV inh = High Throughput Screening for Foot and Mouth Disease Virus Antivirals. Potency, µM (titrated, usually from 57.9 µM), without a hit: top-dose activity change, negative = inhibition, most hits filed as inhibitors. AID 1159524, 2015. 1.2% of 410,000 active. FMDV antiviral cell-based qHTS; calls by dose curve; tested in HEK293T cells; also: read-out not given here; potency is read from the fitted curve at half-maximal effect; % is scaled to controls: 0 for no effect and ±100 for the full control effect; nearly all actives have a fitted effect of over 45% in size
* hit, by the source's call; ? = inconclusive; . = no result given; [ ] = remark or other dose. Compounds with a hit are over-represented: about 8% of the library has one in this group of screens.

SMILES	HCMV antiviral	Lassa entry inh	SARS PLP yeast	MARV entry inh	HCV inh	FMDV inh
CCCCCC(=O)N/N=C(\C)c1ccccn1	-99*	?	0%	7.1µM*	?	26%
COc1ccc2[nH]c3c(c(=O)c2c1)CCCC3	-26	.	.	.	.	3%
O=C(CNCCc1ccc(Cl)cc1)Nc1ccc(C(=O)N2CCCCC2)cc1	?	?	0%	11µM*	11%	-16%
Cc1cccc(C)c1OCC(=O)Nc1cccc(S(=O)(=O)N2CCCCCC2)c1	18	.	.	.	.	-14%
COc1ccccc1C=CC1=CC2(C)CC1(C)C(c1ccccc1OC)CC2=O (centres undefined)	.	.	.	-29%[14.2 µM]	.	.
COc1ccc(CN2C(=O)C(n3c(C)ccc3C)c3cc(OC(F)(F)F)ccc32)cc1 (centres undefined)	-88*	.	.	.	.	.
Cc1ccc(C(=O)c2oc3ccccc3c2NC(=O)c2nc(S(C)(=O)=O)ncc2Cl)cc1F	14	-3%[46.1 µM]	.	23%[46.1 µM]	.	-6%
COc1ccc(CNC(=O)/C=C/[C@H]2O[C@@H](n3ccc(=O)[nH]c3=O)[C@H](O)[C@@H]2O)cc1	2	.	.	.	.	-15%
COc1cc(OC)c(C(=O)Nc2ccc3ccccc3c2)cc1OC	.	-2%	-6%	-4%	-25%	65%
CCNC(=O)Oc1ccc(-c2csnn2)cc1	-8	-1%	-5%	7%[46.1 µM]	-15%	32µM*
COc1ccc(C)cc1-n1nnnc1SCc1cc(=O)n2cc(C)ccc2n1	-72*	?	7%	3%[46.1 µM]	?	16µM*
COc1ccc(CCNS(=O)(=O)c2ccc3c(c2)NC(=O)C(C)S3)cc1OC (centres undefined)	-20	-9%[46.1 µM]	17%	?	25µM*	-16%
O=C(O)c1ccc(S(=O)(=O)N[C@H](Cc2ccc([N+](=O)[O-])cc2)C(=O)O)cc1	.	.	2.2µM*	.	.	.
CCCCN1C(N)=NC[C@@H]1Cc1ccc(O)cc1	16	.	-3%	.	1%	-16%
CCOc1ccc(CCNC(=O)c2cnc3sc(N4CCOCC4)nn3c2=O)cc1	-12	-2%[46.1 µM]	.	.	.	-16%
O=C(Nc1ccncc1)c1ccc(-c2ccccc2)cc1	-77*	.	-2%	.	10µM*	-17%
CCOc1ccc(C(C)=O)cc1COC(=O)c1ccc2c(c1)NC(=O)CS2	-1	.	-8%	.	3.5µM*	?
CCCCN1/C(=C/c2cccc[n+]2C)Sc2cc(NC(C)=O)ccc21	4	.	-3%	.	-7%	-6%
COc1cc(CCN2C(=O)NC(c3cccc(C(F)(F)F)c3)C(C(C)=O)=C2C)cc(OC)c1OC (centres undefined)	.	1%[14.3 µM]	.	5%[14.2 µM]	.	.
COC(=O)Nc1ccc(S(=O)(=O)N2CCCc3ccccc32)cc1	-62*	-43%	-2%	?	3.2µM*	-8%
O=[N+]([O-])c1cc(S(=O)(=O)Nc2ccccc2)ccc1N1CCN(c2ccc(O)cc2)CC1	9	-5%	8%	1%	14%	5%
Cn1c(CN2CCCC2)nc2cc(NC(=O)c3ccc(Cl)cc3)ccc21	-73*	20%	-4%	-28%	?	0%
Nc1cccc2c(O)cccc12	-102*	-5%	.	15%	22%	-4%
CCc1ccc(-c2csc(NC(=O)C3CC(=O)N(c4ccc5c(c4)OCCO5)C3)n2)cc1 (centres undefined)	-84*	?	-11%	?	11µM*	?
CCn1c2ccccc2c2cc(NC(=O)COC(=O)c3ccc(O)cc3)ccc21	-12	?	-5%	?	?	-14%
SMILES	HCMV antiviral	Lassa entry inh	SARS PLP yeast	MARV entry inh	HCV inh	FMDV inh
Cc1ccc(-n2nnnc2SCC(=O)N2CCc3ccccc3C2)cc1	32	?	-95%	29%	?	0%
O=C(NCCc1c[nH]c2ccccc12)C(=O)NCC(c1cccnc1)N1CCN(c2ccccc2)CC1 (centres undefined)	?	?	3%	-55%	10µM*	?
CCS(=O)(=O)c1ccc2oc(SCC(=O)NCCC3=CCCCC3)nc2c1	-103*	-12%	4%	?	3%	?
O=[N+]([O-])/C=C/c1c(Cl)cccc1Cl	-19	-5%	.	10µM*	8.9µM*	7.9µM*
COc1ccc(-c2csc(NC(=O)CC(C)C)n2)cc1	-3	13µM*	-5%	?	-26%	?
O=C(Nc1cccc2ccccc12)c1nn(C23CC4CC(CC(C4)C2)C3)cc1[N+](=O)[O-]	-71*	-15%	-1%	-16%	?	14%
COCCNC(=O)c1cccc(NC(=O)C2=C(C)OCCS2)c1	-40	-3%[46.1 µM]	1%	6%[46.1 µM]	9%	-4%
Nc1n[nH]c(-c2ccc(Br)cc2)c1Cl	-109*	2%	-10%	-8%	-9%	-5%
CCOC(=O)c1ccccc1NC(=O)N1CCN(Cc2cc(=O)n3nc(-c4ccccc4)sc3n2)CC1	5	10%[46.1 µM]	.	.	.	-9%
Cc1cc(C(=O)CCl)c(C)n1-c1cccc(S(=O)(=O)N2CCOCC2)c1	-29	-12%	?	?	?	25µM*
Cc1ccc(NC(=O)c2c(C)oc3ccc(O)c(CN4CCCC4)c23)c(C)c1	-6	25%[46.1 µM]	.	-12%[46.1 µM]	.	-10%
COCCn1c(SCC(=O)/C=C2\N(C)c3ccccc3C2(C)C)nnc1-c1ccncc1	-75*	?	3%	-38%	?	?
Cc1ccc(S(=O)(=O)c2cn(CC(=O)Nc3ccc4c(c3)OCO4)c3ccccc3c2=O)cc1C	12	-4%[46.1 µM]	.	0%[46.1 µM]	.	20%
COCCCN=Cc1c(C)[nH]n(-c2ccc(Br)c(C)c2)c1=O	48	11µM*	-4%	?	?	-51%
Cc1cc(=O)[nH]c2nnc(SCCC(C)C)n12	-22	13%[46.1 µM]	.	.	.	6%
O=C(Nc1cccnc1)C1Cc2c(-c3ccccc3Oc3ccccc3)ccnc2O1 (centres undefined)	-35	.	.	.	.	?
COc1ccccc1NC(=O)c1cc(-c2cc(OC)c(OC)c(OC)c2)nc2ccccc12	-6	?	7%	3.2µM*	?	-22%
CCOC(=O)N1CCN(c2c(NCCc3ccccc3)c(=O)c2=O)CC1	10	.	-5%	.	12%	-5%
CCCCOC(=O)c1[nH]c2c(c1C)C(=O)CC(c1cc(OC)c(OC)c(OC)c1)C2 (centres undefined)	-63*	.	3%	7%	2.5µM*	16µM*
CCOc1ccc(Br)cc1S(=O)(=O)N1CCC(C(N)=O)CC1	-64*	12%	-6%	-4%	26%	45%
Cc1cc(C)c(/C([O-])=C(/C(=S)Nc2ccc(SC(F)F)cc2)[n+]2ccccc2)cc1C	?	-19%[46.1 µM]	1%	?	?	0%
COc1ccc(S(=O)(=O)N(CC(=O)Nc2cccnc2)c2ccc(Cl)cc2)cc1	-104*	?	.	-6%[46.1 µM]	.	-6%
CN1CC[C@@]2(C)c3cc(O)ccc3N(C)C12 (some centres undefined)	.	8.2µM*	.	7.9µM*	.	.
